In assay [1] the test system is Zika virus NS2B-NS3 protease (unlinked complex). The assay can be described thus: Primary screen GU Rhodamine qHTS for Zika virus inhibitors: Unlinked NS2B-NS3 protease assay (AID 1347159). Note: nearly all actives have a fitted effect of over 60% in size. Particulars: Recombinant ZIKV NS2B-NS3 protease, Rhodamine110 substrate fluorescence; series mostly up to 107 µM. Summed up: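 Unlinked NS2B/NS3, 25 nM; Rhod110 peptide, 1.5 microM; compounds, up to 114 microM. Reaction run 15 min at RT in 10 mM Tris-HCl pH 8.0, 0.01% Tween 20; kinetic fluorescence change fitted with a 4-parameter Hill model.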
In general terms: Quantitative high-throughput screening tests each substance at several concentrations.

In assay [2] the test system is Zika virus NS2B-NS3 protease (linked construct). In words: Primary screen NINDS Rhodamine qHTS for Zika virus inhibitors (AID 1347160). Note: nearly all actives have a fitted effect of over 55% in size. Particulars: purified NS2B-NS3 protease, Rhodamine110 substrate fluorescence; series mostly up to 57.1 µM. Put shortly:
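Single-chain NS2B-NS3 protease, 25 nM, pH 8.0; compounds preincubated 15 min. Activity: Rhodamine110 release from 1.5 microM substrate over 15 min, room temperature, data fitted to 4-parameter Hill.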

The record followed here is PubChem BioAssay (NCATS).

Results filed as inconclusive are left out. Where a call stands in place of a potency, no number is given. A number with no mark means an inactive call. Activity calls are given as the source filed them. Calls come from the whole dose curve; as a rule, active = well fitted inhibition curve with a large enough effect; inconclusive = small, poorly fitted or top-dose-only effect; inactive = no such curve, though single readings can be large or run the other way.
Potency is the fitted concentration of half-maximal effect.

Regarding `O=C(NCc1ccccn1)Nc1nnc(-c2ccco2)o1`, the Potency entry in assay [1] and in assay [2] was “inactive” in each case.
As for `CC(O)CO[C@@H]1O[C@H](CO)[C@@H](O)[C@H](O)[C@H]1O` (some centres not stated), the Potency entry in assay [1] and in assay [2] was “inactive” each time.
`O=C1NC(=O)C(c2cn(-c3ccccc3)nc2-c2ccc(F)cc2)N1` (configuration not stated): the Potency result in assay [1] and in assay [2] was “inactive” throughout.
For the compound `CN(C)c1nc(NC2CCC(NCCc3ccc(Br)cc3OC(F)(F)F)CC2)nc2ccccc12` (configuration not stated), the Potency entry in assay [1] and in assay [2] was “inactive” each time.
For the compound `CC1=C(COC2OC(CO)C(O)C(O)C2O)C(C(CO)C(=O)O)CC1` (configuration not stated), the Potency result in assay [1] and in assay [2] was “inactive” in each case.
`Nc1nc2c(ncn2[C@@H]2O[C@H](CO)[C@@H](O)[C@H]2O)c(=O)[nH]1`: the Potency result in assay [1] and in assay [2] was “inactive” each time.
Take `CC1OC(OC2C(C)OC(OC3C(OC(=O)C45CCC(C)(C)CC4C4=CCC6C7(C)CCC(OC8OC(C(=O)O)C(O)C(O)C8OC8OC(CO)C(O)C(OC9OC(C)C(O)C(O)C9O)C8O)C(C)(CO)C7CCC6(C)C4(C)CC5)OC(CO)C(O)C3O)C(O)C2O)C(O)C(O)C1O` (configuration not stated): the activity change, negative = inhibition in assay [1] was 1.27% [at 19.1 µM]. For the same compound, the outcome in assay [2] is “inactive [at 10.7 µM]”.
Take `Cc1cc(OCc2nc(-c3ccccc3Cl)cs2)ccc1OCC(=O)O`: the Potency in assay [1] was 12.6 µM (active); in assay [2] it was 14.1 µM (active).
The matching figures for `Cc1ccc(-c2ccc3c(ccc4sc5c(c43)NC[C@@H](C)NC5=O)n2)cn1`: “inactive” and “inactive”.
On the same counts, the results for `COC(=O)N(C)c1c(N)nc(-c2nn(Cc3ccccc3F)c3ncccc23)nc1N` are “inactive” and “inactive”.
On the same counts, the results for `CC(O)/C=C/C1(O)C2(C)COC1(C)CC(O)C2` (configuration not stated) are “inactive” and “inactive”.
Take `COc1ccc(C2(O)CCC(N3CC[C@@H](NC(=O)CNC(=O)c4cccc(C(F)(F)F)c4)C3)CC2)cn1` (some centres not stated): the Potency entry in assay [1] and in assay [2] was “inactive” in each case.
For the compound `Cc1cc(Nc2cc(N3CCN(C)CC3)nc(/C=C/c3ccccc3)n2)n[nH]1`, the Potency result in assay [1] and in assay [2] was “inactive” each time.
On to `C=CC1(C)CC(OC(=O)/C(C)=C\COC(C)=O)C(C(=C)C(=O)O)C(O)C1C(=C)CO` (configuration not stated), for which the Potency entry in assay [1] and in assay [2] was “inactive” each time.
Regarding `CCOc1cc2ncc(C#N)c(Nc3ccc(F)c(Cl)c3)c2cc1NC(=O)/C=C/CN(C)C`, the Potency entry in assay [1] and in assay [2] was “inactive” in each case.
Consider `COC(=O)C1=COC(OC2OC(CO)C(O)C(O)C2O)C2C1C=CC2(O)CO` (configuration not stated), for which the Potency entry in assay [1] and in assay [2] was “inactive” in each case.
Regarding `CCCNc1ccc2ncc(-c3ccc4[nH]ncc4c3)n2n1`, the Potency result in assay [1] and in assay [2] was “inactive” throughout.
Consider `C/C=C/c1cc(OC)c2c(c1)[C@@H](C)[C@@H](c1ccc(O)c(OC)c1)O2`, for which the Potency entry in assay [1] and in assay [2] was “inactive” throughout.
With `N#Cc1ccc2[nH]cc(CCCCN3CCN(c4ccc5oc(C(N)=O)cc5c4)CC3)c2c1`, the Potency entry in assay [1] and in assay [2] was “inactive” each time.
`CC(=O)O[C@@H]1[C@@H](O)[C@H](C)O[C@@H](O[C@H]2[C@@H]3C=CO[C@@H](O[C@@H]4O[C@H](CO)[C@@H](O)[C@H](O)[C@H]4O)[C@@H]3[C@@]3(CO)O[C@@H]23)[C@@H]1OC(=O)/C=C/c1ccccc1`: the Potency result in assay [1] and in assay [2] was “inactive” throughout.
Consider `C[C@H](NC(c1cccc2[nH]c(=O)c(=O)[nH]c12)P(=O)(O)O)c1ccc(Br)cc1` (some centres not stated), for which the Potency entry in assay [1] and in assay [2] was “inactive” throughout.
With `COC(=O)C1=CO[C@@H](O[C@@H]2O[C@H](CO)[C@@H](O)[C@H](O)[C@H]2O)C2C1C(=O)C[C@H]2C` (some centres not stated), the Potency entry in assay [1] and in assay [2] was “inactive” each time.
For `C[C@@H]1C[C@H]2O[C@@H]2/C=C\C=C\C(=O)Cc2c(Cl)c(O)cc(O)c2C(=O)O1`, the Potency entry in assay [1] and in assay [2] was “inactive” each time.
Turning to `O=[N+]([O-])c1cn2c(n1)OCC(OCc1ccc(OC(F)(F)F)cc1)C2` (configuration not stated), the Potency entry in assay [1] and in assay [2] was “inactive” each time.
As for `CC1(C)CC[C@]23CO[C@@]4(CCC5[C@@]6(C)CC[C@H](O[C@@H]7OC[C@H](O[C@@H]8O[C@H](CO)[C@@H](O)[C@H](O)[C@H]8O)[C@H](O)[C@H]7O[C@@H]7O[C@H](CO)[C@@H](O[C@@H]8O[C@H](CO)[C@@H](O)[C@H](O)[C@H]8O)[C@H](O)[C@H]7O)[C@@](C)(CO)C6CC[C@@]5(C)[C@]4(C)C[C@H]2OC2OCC(O)C(O)C2O)C3C1` (some centres not stated), the activity change, negative = inhibition in assay [1] was 15.7% [at 19.1 µM]. In assay [2], the outcome is “inactive [at 10.7 µM]”.
For `OC[C@H]1O[C@@H](OC(CCCCc2ccc(O)cc2)CCc2ccc(O)cc2)[C@H](O)[C@@H](O)[C@@H]1O` (some centres not stated), the Potency result in assay [1] and in assay [2] was “inactive” throughout.
On to `C=CC(C)(C)c1[nH]c2cc3c(cc2c1CC1NC(=O)C2=CCCN2C1=O)C=CC(C)(C)O3` (configuration not stated), for which the Potency result in assay [1] and in assay [2] was “inactive” each time.
Consider `Cc1ccc(C(=O)N(CCCN)C(c2oc3cc(Cl)ccc3c(=O)c2Cc2ccccc2)C(C)C)cc1` (configuration not stated), for which the Potency result in assay [1] and in assay [2] was “inactive” each time.
Consider `CCC1C(=O)OC23C=C[C@@H]4C(C(=O)O)=CO[C@H](O[C@@H]12)[C@@H]43` (some centres not stated), for which the Potency result in assay [1] and in assay [2] was “inactive” throughout.
As for `COc1ccc(-c2ccc(-c3cn(C(=O)N4CCCCC4c4ccccc4)nn3)cc2)cc1` (configuration not stated), the Potency result in assay [1] and in assay [2] was “inactive” throughout.
As for `C=C[C@]1(C)C[C@H](O)[C@@H]2[C@H](OC(=O)[C@@H]2C)C1/C(C)=C/O[C@@H]1O[C@H](CO)[C@@H](O)[C@H](O)[C@H]1O` (some centres not stated), the Potency entry in assay [1] and in assay [2] was “inactive” each time.
